From article PMC7862700, “An all-to-all approach to the identification of sequence-specific readers for epigenetic DNA modifications on cytosine”

How the values were obtained:
Assay in all cases: DAPPL (digital affinity profiling via proximity ligation, sequencing); 10 mM Tris-HCl pH 7.5, 50 mM NaCl, 1 mM DTT, 4% glycerol, room temperature, 30 min; GST-TFs on glutathione beads, 16-mer random dsDNA library, 0.1% formaldehyde crosslink after washing; high values mean tight binding
Details in all cases: protein: recombinant; tags: N-terminal GST; dsDNA, one strand shown
[1] = target: T1, FLI1 (Homo sapiens, UniProt Q01543 1-452)
T1 sequence: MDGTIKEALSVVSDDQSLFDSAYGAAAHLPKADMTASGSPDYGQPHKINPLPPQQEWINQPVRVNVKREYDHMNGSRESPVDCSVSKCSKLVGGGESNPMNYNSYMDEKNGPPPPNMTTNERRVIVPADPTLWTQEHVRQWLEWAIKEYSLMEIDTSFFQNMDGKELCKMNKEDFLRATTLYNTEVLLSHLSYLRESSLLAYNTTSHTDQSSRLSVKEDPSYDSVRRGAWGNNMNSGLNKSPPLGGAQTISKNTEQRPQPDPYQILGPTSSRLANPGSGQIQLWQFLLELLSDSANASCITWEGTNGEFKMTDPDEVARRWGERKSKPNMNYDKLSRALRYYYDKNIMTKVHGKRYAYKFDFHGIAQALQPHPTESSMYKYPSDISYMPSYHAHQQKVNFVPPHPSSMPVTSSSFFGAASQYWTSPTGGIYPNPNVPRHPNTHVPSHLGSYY
Procedure, shortened: (§1)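 Sequencing on an Illumina NextSeq500 followed washing, crosslinking with 0.1% formaldehyde, proximity ligation (BsaI/T4 ligase, 1 h, 37 °C) and PCR amplification of pools that had been incubated for 30 min at room temperature with 200 nmole of a random double-stranded 16-mer DNA library in Tris/NaCl/DTT/glycerol buffer. Each pool held DNA-barcoded human transcription factors, expressed in yeast as GST fusions and captured on glutathione beads, plus a tag-only sample. Binding signal is a hexamer's read frequency for a factor divided by its frequency in the tag-only sample.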

[2] = target: T2, ELK1 (Homo sapiens, UniProt P19419 1-428)
T2 sequence: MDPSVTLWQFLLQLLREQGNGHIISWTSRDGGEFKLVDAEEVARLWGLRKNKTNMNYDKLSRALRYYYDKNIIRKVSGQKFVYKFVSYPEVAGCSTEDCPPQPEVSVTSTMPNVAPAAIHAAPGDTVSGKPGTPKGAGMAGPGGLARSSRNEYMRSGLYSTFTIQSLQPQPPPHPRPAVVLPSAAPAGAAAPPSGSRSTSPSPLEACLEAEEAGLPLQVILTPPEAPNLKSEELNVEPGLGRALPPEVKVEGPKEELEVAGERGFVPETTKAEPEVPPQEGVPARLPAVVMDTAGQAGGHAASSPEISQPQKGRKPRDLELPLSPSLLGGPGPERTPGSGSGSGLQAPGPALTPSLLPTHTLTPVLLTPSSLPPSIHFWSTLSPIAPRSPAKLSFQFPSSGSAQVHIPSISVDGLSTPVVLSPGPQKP
Procedure, shortened: as §1

[3] = target: T3, GABPA (Homo sapiens, UniProt Q06546 1-454)
T3 sequence: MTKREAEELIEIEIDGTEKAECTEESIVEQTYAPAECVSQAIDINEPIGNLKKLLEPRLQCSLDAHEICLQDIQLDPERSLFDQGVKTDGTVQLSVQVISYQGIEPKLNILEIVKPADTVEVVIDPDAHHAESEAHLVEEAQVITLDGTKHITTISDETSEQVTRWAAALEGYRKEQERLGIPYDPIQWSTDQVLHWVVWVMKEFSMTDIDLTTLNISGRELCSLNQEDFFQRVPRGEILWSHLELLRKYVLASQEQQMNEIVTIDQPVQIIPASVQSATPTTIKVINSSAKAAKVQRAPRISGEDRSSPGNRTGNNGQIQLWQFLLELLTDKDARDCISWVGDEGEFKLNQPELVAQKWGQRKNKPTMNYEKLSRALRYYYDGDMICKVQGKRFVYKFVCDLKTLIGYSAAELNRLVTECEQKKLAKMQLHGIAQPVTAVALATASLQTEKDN
Procedure, shortened: as §1

[4] = target: T4, ERG (Homo sapiens, UniProt P11308 1-479)
T4 sequence: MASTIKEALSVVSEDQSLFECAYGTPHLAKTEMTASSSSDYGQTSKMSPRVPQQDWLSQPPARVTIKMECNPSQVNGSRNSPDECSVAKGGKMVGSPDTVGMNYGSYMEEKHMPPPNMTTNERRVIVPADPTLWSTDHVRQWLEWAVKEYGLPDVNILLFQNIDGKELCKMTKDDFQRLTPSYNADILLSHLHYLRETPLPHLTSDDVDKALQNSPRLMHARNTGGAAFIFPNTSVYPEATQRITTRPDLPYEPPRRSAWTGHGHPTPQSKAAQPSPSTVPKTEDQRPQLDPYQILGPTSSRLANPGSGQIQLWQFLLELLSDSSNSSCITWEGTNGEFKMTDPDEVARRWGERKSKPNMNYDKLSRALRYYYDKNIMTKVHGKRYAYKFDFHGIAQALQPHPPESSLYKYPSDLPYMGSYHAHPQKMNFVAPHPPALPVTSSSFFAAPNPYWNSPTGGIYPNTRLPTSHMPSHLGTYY
Procedure, shortened: as §1

[5] = target: ELF1 (Homo sapiens, UniProt P32519 1-619)
Procedure, shortened: as §1

[6] = target: T5, EHF (Homo sapiens, UniProt Q9NZC4 1-300)
T5 sequence: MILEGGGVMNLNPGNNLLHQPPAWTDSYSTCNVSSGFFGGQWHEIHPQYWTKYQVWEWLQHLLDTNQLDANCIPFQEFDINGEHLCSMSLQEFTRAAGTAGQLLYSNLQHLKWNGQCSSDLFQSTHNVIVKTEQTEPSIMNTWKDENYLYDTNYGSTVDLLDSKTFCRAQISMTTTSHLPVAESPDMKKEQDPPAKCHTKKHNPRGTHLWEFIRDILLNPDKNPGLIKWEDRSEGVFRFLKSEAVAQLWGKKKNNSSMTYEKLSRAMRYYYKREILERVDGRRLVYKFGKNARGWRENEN
Procedure, shortened: as §1

[7] = target: SPI1 (Homo sapiens, UniProt P17947 1-270)
Procedure, shortened: as §1

[8] = target: SPIB (Homo sapiens, UniProt Q01892 1-262)
Procedure, shortened: as §1

[9] = target: T6, ELK3 (Homo sapiens, UniProt P41970 1-407)
T6 sequence: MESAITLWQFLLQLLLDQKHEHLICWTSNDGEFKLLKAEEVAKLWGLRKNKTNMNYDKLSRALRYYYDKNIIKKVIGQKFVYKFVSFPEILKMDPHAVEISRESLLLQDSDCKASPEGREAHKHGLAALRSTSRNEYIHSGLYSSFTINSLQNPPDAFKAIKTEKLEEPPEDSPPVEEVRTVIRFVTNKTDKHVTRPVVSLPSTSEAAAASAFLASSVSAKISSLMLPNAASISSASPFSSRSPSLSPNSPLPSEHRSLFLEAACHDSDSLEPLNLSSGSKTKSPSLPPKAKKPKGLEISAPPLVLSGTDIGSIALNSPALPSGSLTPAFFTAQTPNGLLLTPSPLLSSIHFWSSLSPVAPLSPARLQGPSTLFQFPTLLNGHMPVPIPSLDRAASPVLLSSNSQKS
Procedure, shortened: as §1

Chain of SPIB (Q01892 whole entry): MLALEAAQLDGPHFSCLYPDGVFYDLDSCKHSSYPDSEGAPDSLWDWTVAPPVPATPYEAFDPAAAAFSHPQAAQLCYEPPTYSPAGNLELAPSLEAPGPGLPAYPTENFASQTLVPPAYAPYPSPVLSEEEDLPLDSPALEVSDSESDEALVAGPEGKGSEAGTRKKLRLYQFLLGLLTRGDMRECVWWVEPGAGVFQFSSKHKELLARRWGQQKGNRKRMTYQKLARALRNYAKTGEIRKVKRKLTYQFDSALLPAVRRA
Chain of ELF1 (P32519 whole entry): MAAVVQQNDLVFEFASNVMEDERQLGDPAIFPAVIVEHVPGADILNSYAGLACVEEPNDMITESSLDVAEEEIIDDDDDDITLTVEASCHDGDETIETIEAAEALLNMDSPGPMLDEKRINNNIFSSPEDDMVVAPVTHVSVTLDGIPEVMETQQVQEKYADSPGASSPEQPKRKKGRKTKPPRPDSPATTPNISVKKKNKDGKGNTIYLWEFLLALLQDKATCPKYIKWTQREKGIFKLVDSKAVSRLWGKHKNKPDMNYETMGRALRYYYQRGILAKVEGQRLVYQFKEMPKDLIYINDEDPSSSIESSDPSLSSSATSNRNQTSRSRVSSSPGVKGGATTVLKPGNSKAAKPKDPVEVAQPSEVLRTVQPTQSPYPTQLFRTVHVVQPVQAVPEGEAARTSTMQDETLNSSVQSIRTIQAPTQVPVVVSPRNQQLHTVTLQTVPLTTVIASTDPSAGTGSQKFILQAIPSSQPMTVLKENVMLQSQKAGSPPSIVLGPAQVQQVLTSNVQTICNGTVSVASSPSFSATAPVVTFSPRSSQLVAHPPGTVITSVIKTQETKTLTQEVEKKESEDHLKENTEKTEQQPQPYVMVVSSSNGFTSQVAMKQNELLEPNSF

Row | Sequence | binding signal [1] | binding signal [2] | binding signal [3] | binding signal [4] | binding signal [5] | binding signal [6] | binding signal [7] | binding signal [8] | binding signal [9]
1 | TCTGGC | 1.36 fold enrichment (6-mer frequency, TF over GST control) | 1.26 fold enrichment (6-mer frequency, TF over GST control) | 1.29 fold enrichment (6-mer frequency, TF over GST control) | 1.27 fold enrichment (6-mer frequency, TF over GST control) | 1.14 fold enrichment (6-mer frequency, TF over GST control) | 1.22 fold enrichment (6-mer frequency, TF over GST control) | 1.25 fold enrichment (6-mer frequency, TF over GST control) | 1.09 fold enrichment (6-mer frequency, TF over GST control) | 1.18 fold enrichment (6-mer frequency, TF over GST control)
2 | CTCAAT | 1.28 fold enrichment (6-mer frequency, TF over GST control) | 1.2 fold enrichment (6-mer frequency, TF over GST control) | 1.28 fold enrichment (6-mer frequency, TF over GST control) | 1.27 fold enrichment (6-mer frequency, TF over GST control) | 1.23 fold enrichment (6-mer frequency, TF over GST control) | 1.25 fold enrichment (6-mer frequency, TF over GST control) | 1.33 fold enrichment (6-mer frequency, TF over GST control) | 1.36 fold enrichment (6-mer frequency, TF over GST control) | 1.34 fold enrichment (6-mer frequency, TF over GST control)
3 | TCTCAC | 1.45 fold enrichment (6-mer frequency, TF over GST control) | 1.45 fold enrichment (6-mer frequency, TF over GST control) | 1.43 fold enrichment (6-mer frequency, TF over GST control) | 1.41 fold enrichment (6-mer frequency, TF over GST control) | 1.39 fold enrichment (6-mer frequency, TF over GST control) | 1.39 fold enrichment (6-mer frequency, TF over GST control) | 1.36 fold enrichment (6-mer frequency, TF over GST control) | 1.48 fold enrichment (6-mer frequency, TF over GST control) | 1.58 fold enrichment (6-mer frequency, TF over GST control)
4 | TTGGTT | 1.51 fold enrichment (6-mer frequency, TF over GST control) | 1.38 fold enrichment (6-mer frequency, TF over GST control) | 1.45 fold enrichment (6-mer frequency, TF over GST control) | 1.37 fold enrichment (6-mer frequency, TF over GST control) | 1.39 fold enrichment (6-mer frequency, TF over GST control) | 1.4 fold enrichment (6-mer frequency, TF over GST control) | 1.43 fold enrichment (6-mer frequency, TF over GST control) | 1.47 fold enrichment (6-mer frequency, TF over GST control) | 1.43 fold enrichment (6-mer frequency, TF over GST control)
5 | TTGGTG | 1.35 fold enrichment (6-mer frequency, TF over GST control) | 1.21 fold enrichment (6-mer frequency, TF over GST control) | 1.42 fold enrichment (6-mer frequency, TF over GST control) | 1.23 fold enrichment (6-mer frequency, TF over GST control) | 1.3 fold enrichment (6-mer frequency, TF over GST control) | 1.43 fold enrichment (6-mer frequency, TF over GST control) | 1.22 fold enrichment (6-mer frequency, TF over GST control) | 1.22 fold enrichment (6-mer frequency, TF over GST control) | 1.55 fold enrichment (6-mer frequency, TF over GST control)
6 | CTTTTC | 1.44 fold enrichment (6-mer frequency, TF over GST control) | 1.51 fold enrichment (6-mer frequency, TF over GST control) | 1.34 fold enrichment (6-mer frequency, TF over GST control) | 1.43 fold enrichment (6-mer frequency, TF over GST control) | 1.38 fold enrichment (6-mer frequency, TF over GST control) | 1.39 fold enrichment (6-mer frequency, TF over GST control) | 1.65 fold enrichment (6-mer frequency, TF over GST control) | 1.53 fold enrichment (6-mer frequency, TF over GST control) | 1.23 fold enrichment (6-mer frequency, TF over GST control)
7 | GATCTT | 1.29 fold enrichment (6-mer frequency, TF over GST control) | 1.33 fold enrichment (6-mer frequency, TF over GST control) | 1.32 fold enrichment (6-mer frequency, TF over GST control) | 1.35 fold enrichment (6-mer frequency, TF over GST control) | 1.23 fold enrichment (6-mer frequency, TF over GST control) | 1.22 fold enrichment (6-mer frequency, TF over GST control) | 1.19 fold enrichment (6-mer frequency, TF over GST control) | 1.36 fold enrichment (6-mer frequency, TF over GST control) | 1.29 fold enrichment (6-mer frequency, TF over GST control)
8 | ATCTGG | 1.19 fold enrichment (6-mer frequency, TF over GST control) | 1.01 fold enrichment (6-mer frequency, TF over GST control) | 1.17 fold enrichment (6-mer frequency, TF over GST control) | 1.14 fold enrichment (6-mer frequency, TF over GST control) | 1.18 fold enrichment (6-mer frequency, TF over GST control) | 1.12 fold enrichment (6-mer frequency, TF over GST control) | 1.12 fold enrichment (6-mer frequency, TF over GST control) | 1.14 fold enrichment (6-mer frequency, TF over GST control) | 1.09 fold enrichment (6-mer frequency, TF over GST control)
